# Laboratory results as given in PubChem BioAssay.
# Values without a mark were called inactive. Activity calls are given as the source filed them. Rule as the data show it, unless noted: active = inhibition above about 33%; inactive = the rest.
# Experiments:
# [1] = StAR promoter reporter inhibitors, counter-screen for LRH-1 inverse agonist project, cell-based, luminescence, high throughput (AID 651611; in the data active = inhibition above about 28%); conditions: StAR promoter luciferase reporter counterscreen, at 3.6 µM, stronger effect = higher value
# [2] = biological target: Nuclear receptor subfamily 5 group A member 2 (Homo sapiens) (UniProt O00482); experiment: LRH-1 (NR5A2) inverse agonists, retest, confirmation, cell-based, luminescence (AID 651613; in the data active = inhibition above about 42%;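 also: HEK293T cells co-transfected with LRH-1 and StAR promoter luciferase reporter; 0% = vehicle wells and 100% = parental cells lacking receptor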); conditions: cell-based LRH-1 luciferase reporter, inverse agonism; at 3.6 µM; stronger effect = higher value
# [3] = biological target: Steroidogenic factor 1 (Homo sapiens) (UniProt Q13285); experiment: SF1 (NR5A1) inverse agonists, counter-screen for LRH-1 inverse agonist project, cell-based, luminescence, high throughput (AID 651614; in the data active = inhibition above about 44%;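 also: cells cotransfected with StAR promoter reporter and SF1 expression vector; 0% = vehicle on cells with receptor and 100% = vehicle on cells lacking receptor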); conditions: cell-based SF1 luciferase reporter, at 3.6 µM, stronger effect = higher value
# [4] = VP16 transactivation reporter inhibitors, counter-screen for LRH-1 inverse agonist project, cell-based, luminescence, high throughput (AID 651615); conditions: Gal4-VP16 luciferase reporter cells, at 3.6 µM, stronger effect = higher value
# Nuclear receptor subfamily 5 group A member 2 (Homo sapiens), sequence (O00482 whole entry, looked up): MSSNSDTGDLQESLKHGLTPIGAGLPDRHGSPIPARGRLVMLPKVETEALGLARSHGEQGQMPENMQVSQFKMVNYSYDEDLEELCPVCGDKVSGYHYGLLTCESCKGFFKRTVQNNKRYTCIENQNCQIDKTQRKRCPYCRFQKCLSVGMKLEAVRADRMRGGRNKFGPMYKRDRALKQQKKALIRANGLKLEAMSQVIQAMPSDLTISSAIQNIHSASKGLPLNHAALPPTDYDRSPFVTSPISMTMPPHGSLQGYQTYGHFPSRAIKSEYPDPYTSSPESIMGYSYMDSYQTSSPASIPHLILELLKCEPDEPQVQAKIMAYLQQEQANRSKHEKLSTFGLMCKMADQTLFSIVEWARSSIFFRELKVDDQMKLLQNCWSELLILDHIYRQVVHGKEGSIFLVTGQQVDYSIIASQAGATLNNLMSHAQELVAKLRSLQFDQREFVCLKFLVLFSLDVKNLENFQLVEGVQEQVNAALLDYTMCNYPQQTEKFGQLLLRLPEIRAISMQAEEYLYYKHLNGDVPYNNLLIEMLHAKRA
# Steroidogenic factor 1 (Homo sapiens), sequence (Q13285 whole entry, looked up, the tested form may be a part): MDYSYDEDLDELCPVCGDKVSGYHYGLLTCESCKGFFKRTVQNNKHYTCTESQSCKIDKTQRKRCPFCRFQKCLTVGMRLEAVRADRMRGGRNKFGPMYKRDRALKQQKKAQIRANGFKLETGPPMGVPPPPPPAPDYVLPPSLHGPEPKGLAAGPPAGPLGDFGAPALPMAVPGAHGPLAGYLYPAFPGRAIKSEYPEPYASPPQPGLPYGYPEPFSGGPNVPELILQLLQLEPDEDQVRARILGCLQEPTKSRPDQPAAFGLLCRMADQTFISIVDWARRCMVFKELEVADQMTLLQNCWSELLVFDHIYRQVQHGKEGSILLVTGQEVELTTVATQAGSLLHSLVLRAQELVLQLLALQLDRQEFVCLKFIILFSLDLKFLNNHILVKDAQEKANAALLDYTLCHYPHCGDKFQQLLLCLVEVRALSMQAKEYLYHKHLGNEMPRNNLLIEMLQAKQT
Compound,inhibition [1],inhibition [2],inhibition [3],inhibition [4] [%]
C/C(CC1CC(C)(C)OC1=O)=N/Nc1nc(-c2ccccc2)cs1 (stereo unspecified),-5.65%,47.3% (active),54.3% (active),-29.5
COc1ccc(-c2c(C)cc3oc(=O)cc(-c4ccccc4)c3c2C)cc1,10.6%,54.8% (active),45.4% (active),17.3
COc1ccc(C2=Nn3c(nnc3-c3ccccc3F)SC2)cc1OC1CCOC1 (stereo unspecified),56.2% (active),75% (active),78.2% (active),-40.3
COc1cccc(C2c3cc4c(cc3OC(NNC(N)=O)C2C)OCO4)c1O (stereo unspecified),24.7%,59% (active),60.1% (active),26.5
Cc1ccc(NC(=O)CN2C(=O)NC(C)(CC(C)C)C2=O)c(Br)c1 (stereo unspecified),15.9%,55.1% (active),61.6% (active),-6.87
Cc1cc(Cl)ccc1NC(=O)CN1C(=O)C(=O)N(C2CCCC2)C1=O,5.58%,50.9% (active),43.8% (active),1.38
CCCN(CC(=O)Nc1ccc(C(C)=O)cc1)CC(=O)Nc1ccccc1C,1.27%,62.4% (active),56% (active),9.79
C/C(=N\Nc1nc2ccccc2[nH]1)c1ccccn1,71.4% (active),83.1% (active),73.9% (active),2.13
COc1ccc(C(=O)OCC(=O)Nc2ccc(N3CCOCC3)cc2)cc1OC,10.1%,52.8% (active),51.7% (active),-1.85
